Inconclusive results are not listed. Unmarked numbers belong to inactive results. Active and inactive are the calls of the source. Unless noted, calls follow the shape of the dose curve; as a rule, active = well fitted curve in the direction sought with a large enough effect; inconclusive = small, poorly fitted or top-dose-only effect, or another doubt; inactive = no such curve, though single readings can be large; an effect the other way counts as inactive or inconclusive.
Assays:
[1] = NCATS anti-infectives library activity on HEK293 viability as a counter-qHTS vs the C. elegans viability qHTS (AID 1745854)
Method in brief: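 HEK293 cells, 1500 per well, exposed 24 hr at 37C in 5% CO2 to compounds in a 1:5 titration, up to 41.7 uM final. Viability read as CellTiter-Glo luminescence after 10 min at room temperature.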

[2] = molecular target: ATP-dependent 6-phosphofructokinase (Trypanosoma brucei brucei) (UniProt O15648); assay: qHTS Assay to Find Inhibitors of T. brucei phosphofructokinase: hit validation (AID 492961)
Sequence of ATP-dependent 6-phosphofructokinase (Trypanosoma brucei brucei) (O15648 whole entry, looked up): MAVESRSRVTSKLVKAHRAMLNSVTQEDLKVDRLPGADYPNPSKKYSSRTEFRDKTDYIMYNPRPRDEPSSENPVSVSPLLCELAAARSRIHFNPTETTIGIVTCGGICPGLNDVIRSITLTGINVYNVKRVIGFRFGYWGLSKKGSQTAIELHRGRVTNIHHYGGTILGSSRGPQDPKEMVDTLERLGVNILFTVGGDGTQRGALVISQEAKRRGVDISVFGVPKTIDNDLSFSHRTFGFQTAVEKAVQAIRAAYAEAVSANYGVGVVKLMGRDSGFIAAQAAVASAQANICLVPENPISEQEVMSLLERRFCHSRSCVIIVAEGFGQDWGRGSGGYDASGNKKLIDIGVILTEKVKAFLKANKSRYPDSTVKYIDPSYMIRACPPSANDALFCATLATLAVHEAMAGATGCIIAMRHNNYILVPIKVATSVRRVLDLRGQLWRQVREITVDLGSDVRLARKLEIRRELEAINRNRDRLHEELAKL
Method in brief: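 In this biochemical qHTS validation, titrated compounds were tested against 1.25 nM PFK with 0.1 mM ATP and 0.5 mM F6P. Percent activity came from controls lacking or containing enzyme.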

[3] = molecular target: Luciferin 4-monooxygenase (Photinus pyralis) (UniProt P08659); assay: Biochemical firefly luciferase enzyme assay for NPC (AID 624030); also: nearly all actives have a fitted effect of over 70% in size
Sequence of Luciferin 4-monooxygenase (Photinus pyralis) (P08659 whole entry, looked up): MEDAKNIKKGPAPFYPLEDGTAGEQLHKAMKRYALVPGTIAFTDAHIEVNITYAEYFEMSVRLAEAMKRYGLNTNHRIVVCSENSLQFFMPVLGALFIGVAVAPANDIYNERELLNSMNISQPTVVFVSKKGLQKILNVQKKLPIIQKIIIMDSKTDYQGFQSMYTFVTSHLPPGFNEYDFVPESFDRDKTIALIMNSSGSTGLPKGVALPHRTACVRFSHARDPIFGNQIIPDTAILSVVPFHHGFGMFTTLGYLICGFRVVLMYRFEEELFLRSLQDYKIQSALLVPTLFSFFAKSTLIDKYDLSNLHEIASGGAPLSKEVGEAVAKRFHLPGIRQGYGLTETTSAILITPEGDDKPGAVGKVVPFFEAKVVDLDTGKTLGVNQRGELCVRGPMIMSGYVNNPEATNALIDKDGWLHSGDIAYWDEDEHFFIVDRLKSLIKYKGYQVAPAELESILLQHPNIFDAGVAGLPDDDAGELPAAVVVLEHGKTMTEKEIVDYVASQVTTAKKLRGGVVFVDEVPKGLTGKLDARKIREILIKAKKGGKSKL
Method in brief: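 Direct inhibition of firefly luciferase enzyme (10 nM final, 50 mM Tris Acetate) assessed by luminescence within 5 minutes. Percent activity scaled between DMSO and PTC124 positive control, with concentration-effect curves classified by fit quality and response.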

[4] = S16 Schwann cell viability assay (CellTiter-Glo assay) (AID 624031); also: nearly all actives have a fitted effect of over 70% in size
Method in brief: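 This viability control uses native rat S16 Schwann cells grown in DMEM plus 10% FBS. After a 24 h compound treatment at 37 °C, CellTiter-Glo luminescence reports ATP content, scaled against DMSO-treated and cell-free wells.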

[5] = NCATS anti-infectives library activity on the primary C. elegans qHTS viability assay (AID 1745855; calls by dose curve)
Method in brief: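 Viability is taken from GFP fluorescence of PE254-GFP-FLuc C. elegans imaged by laser cytometry over 7 days. Ten L1 worms per well grow at 21 °C on TOP10 E. coli capsules with titrated compound; levamisole marks toxicity.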

[6] = qHTS profiling for inhibitors of Plasmodium falciparum proliferation (AID 504749); also: nearly all actives have a fitted effect of over 60% in size;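 as to activity, negative = inhibition: 0% = DMSO vehicle and full inhibition = artemisinin control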; conditions: P. falciparum in erythrocytes, SYBR Green DNA, 72 h, at 28.7 µM (top of the series)
Method in brief: (§1)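 Three-day growth assay of blood-stage parasites in erythrocytes (0.3% parasitemia, 2.5% hematocrit) at 37 C, 5% CO2, quantified by SYBR Green DNA staining after overnight detergent lysis.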

[7] = test system: 7G8; assay: as above; conditions: P. falciparum in erythrocytes, SYBR Green DNA, 72 h; series mostly up to 12.8 µM
Method in brief: as §1

[8] = test system: C2A; assay: as above; conditions: P. falciparum in erythrocytes, SYBR Green DNA, 72 h; series mostly up to 28.7 µM
Method in brief: as §1

[9] = test system: CP185; assay: as above; conditions: P. falciparum in erythrocytes, SYBR Green DNA, 72 h; series mostly up to 28.7 µM
Method in brief: as §1

[10] = test system: CP191; assay: as above; conditions: P. falciparum in erythrocytes, SYBR Green DNA, 72 h; series mostly up to 28.7 µM
Method in brief: as §1

[11] = test system: CP192; assay: as above; conditions: P. falciparum in erythrocytes, SYBR Green DNA, 72 h; series mostly up to 28.7 µM
Method in brief: as §1

[12] = test system: CP215; assay: as above; conditions: P. falciparum in erythrocytes, SYBR Green DNA, 72 h; series mostly up to 28.7 µM
Method in brief: as §1

[13] = test system: CP217; assay: as above; conditions: P. falciparum in erythrocytes, SYBR Green DNA, 72 h; series mostly up to 28.7 µM
Method in brief: as §1

[14] = test system: CP237; assay: as above; conditions: P. falciparum in erythrocytes, SYBR Green DNA, 72 h; series mostly up to 28.7 µM
Method in brief: as §1

[15] = test system: CP238; assay: as above; conditions: P. falciparum in erythrocytes, SYBR Green DNA, 72 h; series mostly up to 28.7 µM
Method in brief: as §1

[16] = test system: CP260; assay: as above; conditions: P. falciparum in erythrocytes, SYBR Green DNA, 72 h; series mostly up to 28.7 µM
Method in brief: as §1

[17] = test system: CP268; assay: as above; conditions: P. falciparum in erythrocytes, SYBR Green DNA, 72 h; series mostly up to 28.7 µM
Method in brief: as §1

[18] = test system: CP269; assay: as above; conditions: P. falciparum in erythrocytes, SYBR Green DNA, 72 h; series mostly up to 28.7 µM
Method in brief: as §1

[19] = test system: CP286; assay: as above; conditions: P. falciparum in erythrocytes, SYBR Green DNA, 72 h; series mostly up to 28.7 µM
Method in brief: as §1

[20] = test system: CP305; assay: as above; conditions: P. falciparum in erythrocytes, SYBR Green DNA, 72 h; series mostly up to 28.7 µM
Method in brief: as §1

[21] = test system: CP335; assay: as above; conditions: P. falciparum in erythrocytes, SYBR Green DNA, 72 h; series mostly up to 12.8 µM
Method in brief: as §1

[22] = test system: DFO2036; assay: as above; conditions: P. falciparum in erythrocytes, SYBR Green DNA, 72 h; series mostly up to 28.7 µM
Method in brief: as §1

[23] = test system: DIV14; assay: as above; conditions: P. falciparum in erythrocytes, SYBR Green DNA, 72 h; series mostly up to 28.7 µM
Method in brief: as §1

[24] = test system: DIV17; assay: as above; conditions: P. falciparum in erythrocytes, SYBR Green DNA, 72 h; series mostly up to 28.7 µM
Method in brief: as §1

[25] = test system: Dd2; assay: as above; conditions: P. falciparum in erythrocytes, SYBR Green DNA, 72 h; series mostly up to 28.7 µM
Method in brief: as §1

[26] = test system: ECU; assay: as above; conditions: P. falciparum in erythrocytes, SYBR Green DNA, 72 h; series mostly up to 28.7 µM
Method in brief: as §1

[27] = test system: FAB9; assay: as above; conditions: P. falciparum in erythrocytes, SYBR Green DNA, 72 h; series mostly up to 28.7 µM
Method in brief: as §1

[28] = test system: GB4; assay: as above; conditions: P. falciparum in erythrocytes, SYBR Green DNA, 72 h; series mostly up to 28.7 µM
Method in brief: as §1

[29] = test system: HB3; assay: as above; conditions: P. falciparum in erythrocytes, SYBR Green DNA, 72 h; series mostly up to 28.7 µM
Method in brief: as §1
Potency is read from the fitted curve at half-maximal effect.

Nc1cccc(C(OCCN2CCCCC2)c2cc3nccc(C(=O)O)c3s2)c1 (stereo not drawn)
Potency [1]: inactive

Nc1ncnc2c1ccn2[C@@H]1O[C@H](CO)[C@@H](O)[C@H]1O
Potency [1]: 1.12 µM (active)

CC(C)=CCC[C@](C)(O)[C@H]1CC[C@@]2(C)[C@H]1[C@@H](O)CC1[C@@]3(C)CC[C@@H](O[C@@H]4O[C@H](CO)[C@@H](O)[C@H](O)[C@H]4O)C(C)(C)C3CC[C@]12C (stereo partly drawn)
Potency [1]: inactive

[Hg+][c]1ccccc1
Potency [2]: 11.2 µM (active)
Potency [3]: 8.09 µM (active)
Potency [4]: 1.14 µM (active)
Potency [1]: 2 µM (active)
Potency [5]: 8.16 µM (active)
activity, negative = inhibition ([6]; parasite line A): 13.8%
activity, negative = inhibition ([6]; parasite line B): -0.414%
Potency [7]: 1.78 µM (active)
Potency [8]: inactive
Potency [9]: inactive
Potency [10]: inactive
Potency [11]: 12 µM (active)
Potency [12]: 10.7 µM (active)
Potency [13]: inactive
Potency [14]: inactive
Potency [15]: inactive
Potency [16]: inactive
Potency [17]: 9.53 µM (active)
Potency [18]: 15.1 µM (active)
Potency [19]: inactive
Potency [20]: 10.7 µM (active)
Potency [21]: 10.7 µM (active)
Potency [22]: inactive
Potency [23]: 9.53 µM (active)
Potency [24]: 13.5 µM (active)
Potency [25]: inactive
Potency [26]: inactive
Potency [27]: 7.08 µM (active)
Potency [28]: 9.53 µM (active)
Potency [29]: inactive

Reference: PubChem BioAssay (NCATS)
